Values joined by “and” are separate entries in the source; they are usually repeats but may differ in a detail not shown here. Identical values can stand only once.

For assay [1], the target named is Leukocyte tyrosine kinase receptor (Homo sapiens) (UniProt P29376). As to conditions: at 1 µM.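 Further: each value is the mean inhibition of LTK.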
Assay [2] addresses Tyrosine-protein kinase Lyn (Homo sapiens) (UniProt P07948). To be noted: at 0.1 µM.
Assay [3] shares this target. As to conditions: at 1 µM.
Assay [4] shares this target. As to conditions: at 0.1 µM. This is another data set of the same source.
Assay [5] shares this target. To be noted: at 1 µM. The source holds these as a separate data set.
Assay [6] addresses T1, Tyrosine-protein kinase Mer (Homo sapiens) (UniProt Q12866).
T1 sequence (whole entry): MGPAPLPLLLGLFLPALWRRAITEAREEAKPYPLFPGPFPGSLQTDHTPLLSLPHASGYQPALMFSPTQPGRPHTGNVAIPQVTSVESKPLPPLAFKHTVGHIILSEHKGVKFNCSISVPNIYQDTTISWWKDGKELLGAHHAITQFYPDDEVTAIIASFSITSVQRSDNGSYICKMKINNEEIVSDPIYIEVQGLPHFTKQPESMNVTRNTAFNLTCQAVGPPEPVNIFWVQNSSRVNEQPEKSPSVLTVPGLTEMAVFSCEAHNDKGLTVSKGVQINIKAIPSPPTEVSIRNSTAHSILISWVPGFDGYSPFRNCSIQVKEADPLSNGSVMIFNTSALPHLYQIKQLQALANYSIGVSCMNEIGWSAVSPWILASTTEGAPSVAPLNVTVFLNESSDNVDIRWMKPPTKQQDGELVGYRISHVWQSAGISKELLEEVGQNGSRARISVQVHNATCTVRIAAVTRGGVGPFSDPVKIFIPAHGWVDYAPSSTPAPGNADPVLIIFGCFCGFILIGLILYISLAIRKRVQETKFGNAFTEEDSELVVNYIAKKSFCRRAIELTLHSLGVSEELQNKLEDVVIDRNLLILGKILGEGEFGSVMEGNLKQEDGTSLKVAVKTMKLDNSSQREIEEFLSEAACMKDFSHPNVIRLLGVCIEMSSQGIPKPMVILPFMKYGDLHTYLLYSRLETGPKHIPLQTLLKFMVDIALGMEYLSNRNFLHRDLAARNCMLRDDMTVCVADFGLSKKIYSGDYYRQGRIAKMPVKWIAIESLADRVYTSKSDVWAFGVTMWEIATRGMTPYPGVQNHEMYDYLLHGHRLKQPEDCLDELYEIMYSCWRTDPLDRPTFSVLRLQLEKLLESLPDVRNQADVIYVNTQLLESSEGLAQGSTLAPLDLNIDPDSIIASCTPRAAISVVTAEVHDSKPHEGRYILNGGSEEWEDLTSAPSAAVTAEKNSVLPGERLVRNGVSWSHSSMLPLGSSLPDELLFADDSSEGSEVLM
To be noted: at 0.1 µM.

Assay [7] deals with T1, Tyrosine-protein kinase Mer (Homo sapiens). To be noted: at 1 µM.
In assay [8] the target is Hepatocyte growth factor receptor (Homo sapiens) (UniProt P08581). As to conditions: at 0.1 µM.
Assay [9] shares this target. To be noted: at 1 µM.
Assay [10] addresses T2, Muscle, skeletal receptor tyrosine-protein kinase (Homo sapiens) (UniProt O15146).
T2 sequence (whole entry): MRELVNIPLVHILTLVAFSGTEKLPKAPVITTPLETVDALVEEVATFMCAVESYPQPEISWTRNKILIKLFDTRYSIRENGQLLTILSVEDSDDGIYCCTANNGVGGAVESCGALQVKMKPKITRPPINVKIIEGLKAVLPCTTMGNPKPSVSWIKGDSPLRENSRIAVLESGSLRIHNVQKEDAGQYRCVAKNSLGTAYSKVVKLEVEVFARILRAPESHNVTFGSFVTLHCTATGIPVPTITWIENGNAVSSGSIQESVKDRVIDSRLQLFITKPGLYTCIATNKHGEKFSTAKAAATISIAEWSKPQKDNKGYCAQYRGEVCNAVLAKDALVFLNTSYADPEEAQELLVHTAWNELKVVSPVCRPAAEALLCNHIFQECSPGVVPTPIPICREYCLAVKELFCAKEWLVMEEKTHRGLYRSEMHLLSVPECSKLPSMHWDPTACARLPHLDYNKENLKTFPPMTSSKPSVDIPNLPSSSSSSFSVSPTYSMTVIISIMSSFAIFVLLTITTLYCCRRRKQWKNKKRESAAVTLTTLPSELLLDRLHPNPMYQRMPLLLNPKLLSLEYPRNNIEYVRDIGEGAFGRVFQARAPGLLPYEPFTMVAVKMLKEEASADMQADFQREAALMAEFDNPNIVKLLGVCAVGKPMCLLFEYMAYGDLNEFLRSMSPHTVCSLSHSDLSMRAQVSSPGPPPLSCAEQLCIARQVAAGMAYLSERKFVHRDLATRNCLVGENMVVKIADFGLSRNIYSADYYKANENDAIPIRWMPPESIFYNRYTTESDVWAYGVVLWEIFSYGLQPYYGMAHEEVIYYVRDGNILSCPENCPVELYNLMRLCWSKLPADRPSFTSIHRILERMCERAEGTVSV
As to conditions: at 0.1 µM.

Sequence of Leukocyte tyrosine kinase receptor (Homo sapiens) (P29376 whole entry): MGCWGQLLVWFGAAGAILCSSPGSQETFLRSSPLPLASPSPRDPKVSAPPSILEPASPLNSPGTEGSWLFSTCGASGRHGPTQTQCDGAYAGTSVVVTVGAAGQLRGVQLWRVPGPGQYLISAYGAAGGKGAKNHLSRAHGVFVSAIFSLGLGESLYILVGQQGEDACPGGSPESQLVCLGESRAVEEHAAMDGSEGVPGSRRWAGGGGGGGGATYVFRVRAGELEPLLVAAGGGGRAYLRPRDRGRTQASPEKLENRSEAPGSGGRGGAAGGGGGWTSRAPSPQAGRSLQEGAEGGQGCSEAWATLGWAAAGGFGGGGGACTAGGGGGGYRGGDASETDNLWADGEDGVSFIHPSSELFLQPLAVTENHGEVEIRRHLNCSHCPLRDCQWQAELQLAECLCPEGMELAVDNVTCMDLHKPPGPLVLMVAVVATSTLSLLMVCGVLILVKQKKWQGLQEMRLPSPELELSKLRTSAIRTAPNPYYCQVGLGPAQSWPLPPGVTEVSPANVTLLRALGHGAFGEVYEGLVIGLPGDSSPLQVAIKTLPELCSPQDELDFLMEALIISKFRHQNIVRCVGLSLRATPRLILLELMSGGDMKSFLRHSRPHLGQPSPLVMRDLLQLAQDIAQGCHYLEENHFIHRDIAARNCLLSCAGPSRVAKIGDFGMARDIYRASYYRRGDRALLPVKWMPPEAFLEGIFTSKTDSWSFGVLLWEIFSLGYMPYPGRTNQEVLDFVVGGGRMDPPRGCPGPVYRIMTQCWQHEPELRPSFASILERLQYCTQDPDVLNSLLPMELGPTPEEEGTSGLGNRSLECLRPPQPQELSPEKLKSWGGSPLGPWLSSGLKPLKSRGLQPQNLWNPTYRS
Sequence of Hepatocyte growth factor receptor (Homo sapiens) (P08581 whole entry): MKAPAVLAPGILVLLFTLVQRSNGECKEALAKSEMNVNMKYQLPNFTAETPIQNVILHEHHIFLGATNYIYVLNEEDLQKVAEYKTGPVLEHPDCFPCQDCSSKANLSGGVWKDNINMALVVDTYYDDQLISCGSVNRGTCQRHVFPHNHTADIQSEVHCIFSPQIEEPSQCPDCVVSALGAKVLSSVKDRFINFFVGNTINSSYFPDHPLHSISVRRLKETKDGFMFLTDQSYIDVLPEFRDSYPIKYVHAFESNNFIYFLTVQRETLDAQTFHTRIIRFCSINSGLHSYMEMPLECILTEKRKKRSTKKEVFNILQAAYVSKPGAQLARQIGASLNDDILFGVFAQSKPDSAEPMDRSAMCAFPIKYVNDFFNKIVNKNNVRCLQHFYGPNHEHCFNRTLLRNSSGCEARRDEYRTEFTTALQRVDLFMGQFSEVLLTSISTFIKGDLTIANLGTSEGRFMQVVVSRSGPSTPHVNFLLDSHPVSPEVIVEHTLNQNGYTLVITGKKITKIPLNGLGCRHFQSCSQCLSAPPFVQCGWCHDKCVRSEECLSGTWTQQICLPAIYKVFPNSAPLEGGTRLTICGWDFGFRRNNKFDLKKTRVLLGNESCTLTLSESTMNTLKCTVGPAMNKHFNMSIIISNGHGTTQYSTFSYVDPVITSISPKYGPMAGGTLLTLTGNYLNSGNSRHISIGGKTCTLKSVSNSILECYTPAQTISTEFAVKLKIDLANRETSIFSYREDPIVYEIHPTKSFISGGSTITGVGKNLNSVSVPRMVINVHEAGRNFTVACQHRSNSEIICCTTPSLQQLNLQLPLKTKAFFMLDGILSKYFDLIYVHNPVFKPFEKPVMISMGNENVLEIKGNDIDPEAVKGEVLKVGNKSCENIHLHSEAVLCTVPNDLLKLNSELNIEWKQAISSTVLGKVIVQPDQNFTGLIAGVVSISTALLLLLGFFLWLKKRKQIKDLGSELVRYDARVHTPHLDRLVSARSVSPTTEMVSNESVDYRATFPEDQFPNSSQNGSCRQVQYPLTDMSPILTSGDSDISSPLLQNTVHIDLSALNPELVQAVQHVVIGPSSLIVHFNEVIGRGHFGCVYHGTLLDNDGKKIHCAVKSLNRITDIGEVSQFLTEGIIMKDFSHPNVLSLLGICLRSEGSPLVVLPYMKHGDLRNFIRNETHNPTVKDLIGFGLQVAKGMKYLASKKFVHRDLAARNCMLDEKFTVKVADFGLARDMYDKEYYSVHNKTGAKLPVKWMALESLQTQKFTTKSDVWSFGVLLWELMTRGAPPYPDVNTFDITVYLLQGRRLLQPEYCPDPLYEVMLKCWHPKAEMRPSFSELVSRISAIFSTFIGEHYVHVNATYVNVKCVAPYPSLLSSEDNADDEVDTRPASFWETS
Sequence of Tyrosine-protein kinase Lyn (Homo sapiens) (P07948 2-512 limits assumed): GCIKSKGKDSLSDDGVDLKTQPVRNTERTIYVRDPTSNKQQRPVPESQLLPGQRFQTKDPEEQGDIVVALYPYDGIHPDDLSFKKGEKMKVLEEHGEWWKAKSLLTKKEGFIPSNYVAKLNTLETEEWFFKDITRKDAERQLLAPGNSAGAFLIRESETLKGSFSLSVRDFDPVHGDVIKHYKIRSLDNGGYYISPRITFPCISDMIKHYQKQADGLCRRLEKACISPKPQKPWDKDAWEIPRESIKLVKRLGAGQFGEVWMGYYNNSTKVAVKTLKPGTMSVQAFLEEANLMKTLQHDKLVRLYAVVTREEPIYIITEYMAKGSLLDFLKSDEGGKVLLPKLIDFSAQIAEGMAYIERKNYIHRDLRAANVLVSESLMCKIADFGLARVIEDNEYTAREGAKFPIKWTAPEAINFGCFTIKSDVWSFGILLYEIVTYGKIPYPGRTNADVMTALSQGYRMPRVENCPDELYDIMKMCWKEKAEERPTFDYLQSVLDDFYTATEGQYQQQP

In the case of `c1ccc(-c2n[nH]cc2-c2ccnc(-c3ccc(OCCn4ccnc4)cc3)c2)nc1`, the inhibition in assay [1] was determined as 2.53%; in [2], 2.2%; in assay [3] it was 16.3%; in assay [4] it was 0.89%; in assay [5] it was 12.3%; in assay [6] it was 0.8%. For the same compound, the inhibition came to 2.68% in assay [7], 4.9% in assay [8], 0.98% in [9] and 0.34% in [10].

Turning to `c1cnn2ncc(-c3ccnc(NCCCN4CCOCC4)n3)c2c1`, the inhibition in assay [1] is 2.33%; in assay [2], 5.49%; in assay [3], 3.64%; in [4], 2.77%; in [5] it was 0.53%; in assay [6], 3.19%. For the same compound, the inhibition is -0.16% in assay [7], -0.1% in assay [8], 0.15% in assay [9] and 2.04% in assay [10].

Turning to `COc1c(C(N)=O)cc(-c2ccc(Cl)cc2)cc1-c1ccc(S(N)(=O)=O)cc1`, the inhibition in [1] came out at 6.74%; in assay [2], 5.65%; in assay [3], 6.7%; in assay [4], 3.05%; in [5] it was 3.95%; in assay [6], 2.2%. In addition, the inhibition in [7] stood at 6.71%; in assay [8] it was 10.9%; in assay [9], 5.98%; in [10] it was 2.39%.

Turning to `COc1cc(N2CCN(C(C)C)CC2)ccc1Nc1nc(Nc2cccc3ncccc23)c2cc[nH]c2n1`, the inhibition is 80.2% in [1]; 0.41% in assay [2]; 2.82% in assay [3]; 0.31% in assay [4]; 2.18% in [5]; 0.54% in assay [6]. For the same compound, the inhibition in [7] was 2.09%; in assay [8], -2.89%; in [9], -1.9%; in assay [10], 5.11%.

For `Cc1c2ccc(N(C)c3ccnc(Nc4cccc(S(N)(=O)=O)c4)n3)cc2nn1C`, the inhibition in assay [1] worked out at 24.1%; in assay [2], 41.3%; in assay [3] it was 83.6%; in assay [4] it was 36.3%; in assay [5], 80.7%; in assay [6], 17.7%. The inhibition turned out to be 61.9% in [7], 10.6% in assay [8], 28.1% in assay [9] and 2.38% in assay [10].

Consider `CN1CCC(n2cnc(-c3ccc(F)cc3)c2-c2ccnc(NCCO)n2)CC1`, for which the inhibition in [1] was 5.36%; in [2], 5.64%; in assay [3], 7.19%; in [4], 3.08%; in assay [5] it was 5.79%; in assay [6], 2.22%. For the same compound, the inhibition in assay [7] was determined as 7.18%; in [8], 0.32%; in assay [9], 10.6%; in assay [10] it was 3.32%.

On to `NS(=O)(=O)c1cccc(N/C=C2\C(=O)Nc3ccccc32)c1`, for which the inhibition in assay [1] worked out at 10.6%; in assay [2], 5.77%; in assay [3], 11.6%; in assay [4], 3.69%; in [5], 8.12%; in assay [6] it was 3.46%. For the same compound, the inhibition in [7] turned out to be 8.24%; in [8], 4.45%; in assay [9], 6.92%; in assay [10], 4.44%.

As for `COc1cc(Nc2ncc(-c3ccccc3)o2)cc(OC)c1`, the inhibition is 5.66% in [1]; 8.05% in assay [2]; 27.4% in assay [3]; 5.81% in assay [4]; 22.1% in assay [5]; 3.6% in assay [6]. The inhibition came out at 4.87% in assay [7], 3.69% in assay [8], 5.98% in [9] and 2.95% in [10].

In the case of `CCOc1ccc2c(-c3ccnc(Nc4cc(OC)cc(C(F)(F)F)c4)n3)cnn2n1`, the inhibition is 1.37% in assay [1]; 2.55% in assay [2]; 5.91% in assay [3]; 0.62% in [4]; 4.08% in assay [5]; 1.11% in assay [6]. Further, the inhibition in [7] was found to be 4.18%; in assay [8] it was 4.49%; in assay [9], 5.18%; in assay [10], 0.02%.

For `CN1CCC(C(=O)Nc2n[nH]c3nc(-c4ccc(O)cc4)c(Br)cc23)CC1`, the inhibition in [1] is 50.1% and 45.5%; in [2] it was 4.2% and 2.89%; in [3], 8.89% and 2.99%; in assay [4] it was 2.55% and 3.95%; in [5], 6.26% and 2.78%; in assay [6], 1.28% and 4.74%. Further, the inhibition in assay [7] is 4.17% and 6.1%; in assay [8] it was 3.13% and 11.9%; in [9], 14.2% and 6.92%; in [10] it was 2.28% and 1.53%.

On to `CCN1CCC(C(=O)Nc2n[nH]c3nnc(-c4cccc(F)c4F)cc23)CC1`, for which the inhibition is -0.29% in assay [1]; 0.08% in assay [2]; -1.05% in assay [3]; 1.1% in assay [4]; 0.66% in assay [5]; 0.64% in [6]. The inhibition in assay [7] is 2.84%; in [8] it was 4.13%; in assay [9] it was 2.58%; in assay [10], 1.86%.

On to `N#Cc1cccc(Nc2ncc(-c3ccccc3)o2)c1`, for which the inhibition in [1] came to 3.55%; in [2] it was 3.97%; in assay [3], 10.5%; in assay [4] it was 2.56%; in [5], 9.05%; in assay [6], 0.53%. Also, the inhibition in assay [7] came out at 4.24%; in assay [8], 2.46%; in assay [9], 5.36%; in [10], 1.86%.

Turning to `COc1ccc(-c2nn3ncccc3c2-c2ccnc(Nc3ccc(F)c(F)c3)n2)cc1`, the inhibition in assay [1] was 5.06%; in [2] it was 6.17%; in assay [3], 21.3%; in [4], 3.08%; in [5], 17.7%; in assay [6], 1.6%. In addition, the inhibition in assay [7] is 7.43%; in [8] it was 1.87%; in [9], 8.73%; in assay [10], 3.13%.

In the case of `CC1=C(C(=O)Nc2ccc3[nH]nc(C)c3c2)C(c2ccc(C(F)(F)F)cc2)CC(=O)N1` (stereo not given), the inhibition worked out at 3.55% in assay [1]; 4.49% in assay [2]; 6.25% in assay [3]; 1.98% in assay [4]; 3.89% in [5]; 2.17% in [6]. In addition, the inhibition in assay [7] amounted to 5.55%; in [8], 1.4%; in [9], 17.3%; in assay [10], 5.25%.

Consider `COc1cccc(Nc2nccc(-c3cnn4ncccc34)n2)c1`, for which the inhibition in assay [1] came to 18.2%; in assay [2], 5.3%; in assay [3], 16.9%; in assay [4] it was 3.27%; in [5], 11.3%; in [6], 1.29%. The inhibition was found to be 12.1% in assay [7], 3.9% in assay [8], 12.1% in assay [9] and 2.83% in [10].

The term inhibition denotes the drop in the measured response relative to a control, in per cent.

These data come from ChEMBL document CHEMBL1961873, “Compounds: GSK PKIS; Assays: Nanosyn kinase panel” (2012).
